Measured values reported in ChEMBL document CHEMBL1157539, “Thousands of chemical starting points for antimalarial lead identification” (Nature, 2010).

tested on: Plasmodium falciparum; test: GSK_TCMDC: Inhibition of Plasmodium falciparum 3D7 in whole red blood cells, using parasite LDH activity as an index of growth. Test compounds present at 2uM; format: functional

In order of rising Inhibition:
1. CN(CCC(CCN1CCC(c2c[nH]c3ccccc23)CC1)c1ccccc1)C(=O)Nc1ccc(Cl)c(Cl)c1 (stereo not drawn)  91%
2. Cc1cccc(-c2nn(-c3ccccc3)c3[nH]c(=O)c(CN4CCSCC4)cc23)c1  98%
3. COc1ccc(C(=O)NCc2ccccc2-c2ccc(C(C)(C)C)cc2)cc1O  99%
4. COc1nc2c(N3CCN(CCNCc4ccc5c(n4)NC(=O)CO5)CC3)ccnc2cc1F.Cl  100%
5. Cl.c1ccc2c(Nc3ccc(Oc4ccc(Nc5c6ccccc6nc6ccccc56)cc4)cc3)c3ccccc3nc2c1  100%
6. CCN(CC)CCNc1ccnc2[nH]c3ccc(I)cc3c12  100%

tested on: Plasmodium falciparum; test: GSK_TCMDC: Inhibition of Plasmodium falciparum Dd2 in whole red blood cells, using parasite LDH activity as an index of growth. Test compounds present at 2uM; format: functional

In order of rising Inhibition:
1. O=C(/C=C/c1ccc(Cl)c(Cl)c1)NCCCCCN1CCCN(C(=O)Nc2ccc(F)c(Cl)c2)CC1  0%
2. CCCNCc1ccc(-c2ccc(CN(C(=O)c3nn(-c4ccccc4)nc3C)C3CCOCC3)cc2)nc1.O=C(O)C(F)(F)F  0%
3. COc1ccc2c(=NN=Cc3ccccc3F)cc(C)[nH]c2c1  12%
4. O=C(Nc1ccc(F)cc1F)NC1CCN(CCCCCNC(=O)C2CC2c2ccc(Cl)c(Cl)c2)CC1 (stereo not drawn)  32%
5. COc1ccc2nccc([C@@H](O)CN3CCC(NC(=O)c4ccc(CN5CCN(c6cccc(C)c6)CC5C)cc4)CC3)c2c1 (stereo partly drawn)  86%
6. Cn1c(Nc2cc(C(C)(C)C)on2)nc2cc(Nc3ccnc(Nc4cccc(CS(C)(=O)=O)c4)n3)ccc21  94%
7. CCNc1cc(C(=O)N[C@@H](Cc2ccccc2)[C@H](O)CNC23CCC(CC2)C3)cc(N2CCCCS2(=O)=O)c1.Cl  99%
